Consider 27 compounds from PubChem BioAssay (Tox21).

Records with an inconclusive call do not appear. A number with no mark means an inactive call. Activity calls are given as the source filed them. Calls follow the shape of the dose curve; as a rule, active = well fitted cell-killing curve with a large enough effect in the repeat runs; inconclusive = weak or mixed curves, or effect the other way; inactive = flat fitted curve, though single readings scatter.
% is scaled to controls: 0 for no effect and ±100 for the full control effect; potency is read from the fitted curve at half-maximal effect.

A short description of this assay: qHTS RealTime-Glo MT Cell Viability Assay in HEK293 cells - 16 hour (AID 1224872). Also: nearly all actives have a fitted effect of over 50% in size. As to activity change, negative = cytotoxicity: top concentration of the series differs between compounds. The settings on record: RealTime-Glo luminescence; series mostly up to 76.8 µM; activity change, negative = cytotoxicity: at the top concentration. An outline of the steps:
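Cells + reagent dispensed (600 cells/well, HEK293) → 5 h at 37 C/5% CO2 → 23 nL compound in DMSO pinned → 40 h at 37 C → luminescence read at 0, 8, 16, 24, 32, 40 h.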
(In general: In qHTS, concentration-response curves come from the screen itself.)
As for `C[n+]1ccn(Cc2ccccc2)c1`, the “activity change, negative = cytotoxicity” value is -24.6%. For the compound `CC(C)n1nc(-c2cc3cc(O)ccc3[nH]2)c2c(N)ncnc21`, the Potency is 0.477 µM (active).

With `CCCCCCCCCCCCCCCC[N+](C)(C)CCN(Cc1ccc(OC)cc1)c1ncccn1`, the Potency is 1.34 µM (active). The same measure, in the same setting: in the case of `CNc1ccc(O)cc1` it was 13.8 µM (active). On the same count and under the same terms, in the case of `Oc1ccc(Cl)cc1Sc1cc(Cl)ccc1O` it was 21.8 µM (active).

`CCCCN1C(=O)[C@@H]([C@H](O)C2CCCCC2)NC(=O)C12CCN(Cc1ccc(Oc3ccc(C(=O)O)cc3)cc1)CC2`: the “activity change, negative = cytotoxicity” value is -12.4%. In the case of `Oc1ccc(N=Nc2ccccc2)cc1`, the Potency was 15.7 µM (active). Turning to `CCOC(=O)c1nc(C(Cl)(Cl)Cl)n(-c2ccc(Cl)cc2Cl)n1`, the “activity change, negative = cytotoxicity” value is -28.1%. Take `NC(=O)C1(N2CCCCC2)CCN(CCCN2c3ccccc3CCc3ccc(Cl)cc32)CC1`: the Potency was 21.3 µM (active). Still for that read-out and setting: in the case of `CCCCc1oc2ccc(NS(C)(=O)=O)cc2c1C(=O)c1ccc(OCCCN(CCCC)CCCC)cc1` it was 10.7 µM (active); in that of `Clc1ccccc1C(c1ccccc1)(c1ccccc1)n1ccnc1`, 27.5 µM (active); in that of `CC(C)(C)CC(C)(C)c1ccc(O)c(Cc2ccc(Cl)cc2Cl)c1`, 21.3 µM (active). On the same count and under the same terms, in the case of `OCCN1CCN(CC/C=C2/c3ccccc3Sc3ccc(C(F)(F)F)cc32)CC1` it was 19 µM (active); in that of `CCN(CC)CCCC(C)Nc1c2ccc(Cl)cc2nc2ccc(OC)cc12` (configuration not stated), 4.25 µM (active).

As to `COc1ccc(CN2CCN(C(c3ccc(F)cc3)c3ccc(F)cc3)CC2)c(OC)c1OC`, the Potency was 9.52 µM (active). On the same count and under the same terms, in the case of `NC(=NCCCCCCN=C(N)/N=C(\N)Nc1ccc(Cl)cc1)/N=C(\N)Nc1ccc(Cl)cc1` it was 19.8 µM (active) [middle of 4 runs]. As for `Nc1ccccc1O`, the “activity change, negative = cytotoxicity” value was -4.07%. Regarding `Nc1ccc2c3c(cccc13)-c1ccccc1-2`, the Potency is 24.8 µM (active). The same measure, in the same setting: in the case of `C/C=C1/C(=O)C[C@H]2[C@@H]3CCC4=CC(=O)CC[C@]4(C)[C@H]3CC[C@]12C` it was 43.5 µM (active); in that of `ON=C1CCCC1`, 22.6 µM (active). Still for that read-out and setting: in the case of `C[C@@H](NCCCc1cccc(C(F)(F)F)c1)c1cccc2ccccc12` it was 23.9 µM (active). For the compound `Nc1ccc2cc(S(=O)(=O)O)cc(O)c2c1N=Nc1ccccc1C(F)(F)F`, the “activity change, negative = cytotoxicity” value was -2.86%. On the same count and under the same terms, in the case of `Cc1onc(-c2ccccc2Cl)c1C(=O)N[C@@H]1C(=O)N2[C@@H]1SC(C)(C)[C@@H]2C(=O)O` it was 6.13% [at 35.3 µM]. As to `CS(=O)(=O)CCNCc1ccc(-c2ccc3ncnc(Nc4ccc(OCc5cccc(F)c5)c(Cl)c4)c3c2)o1`, the Potency is 19 µM (active). On to `CCN(CCC#N)c1ccc(N=Nc2c(Cl)cc([N+](=O)[O-])cc2Cl)cc1`, for which the “activity change, negative = cytotoxicity” value is -1.28%.

`CCCCCCCCCCCCc1ccc(O)cc1`: the Potency is 38.9 µM (active). Take `O=C(Oc1cccc2cccnc12)c1ccccc1`: the “activity change, negative = cytotoxicity” value is -9.74% [at 35.3 µM].
